NRP1-CendR mod: modulators of CendR peptide binding to NRP-1, primary screen, biochemical, fluorescence polarization, uHTS | FAM-RPARPAR peptide binding to NRP-1 | inhibition, % at 25 µM | actives 0.85% (n = 360,000);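 active = inhibition or corrected inhibition above about 18%, plus a signal ratio from 0.5 to 1.5, limit read from the data, passing the limit was not always enough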
CR mimetic SO: reduction of superoxide in aged yeast, primary screen, HTS; S. cerevisiae aged cells, superoxide DHE fluorescence; stronger effect = lower value; superoxide response (% of plate mean), % at 10 µM; actives 0.18% (n = 330,000); AID 2690, 2010;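 active = superoxide response under a set limit, about three screen SD below normal, cut at about 65% in these data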;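 note: yeast aged for seven days with compound at 30 °C before DHE staining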
ALR H2O2 inh: inhibitors of human ALR sulfhydryl oxidase, primary screen, biochemical, H2O2 detection, HRP-luminol luminescence, single point | inhibition, % (test concentration not listed) | actives 3.8% (n = 290,000) | AID 485317, 2010 | FAD-linked sulfhydryl oxidase ALR (Homo sapiens), P55789 | purified ALR, DTT oxidation;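 active = mean replicate inhibition above about 79%, with every replicate also reaching it, limit read from the data; inconclusive = only one of the two criteria met; inactive = mean below limit and not every replicate reaching it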
Target sequence (P55789 whole entry, looked up): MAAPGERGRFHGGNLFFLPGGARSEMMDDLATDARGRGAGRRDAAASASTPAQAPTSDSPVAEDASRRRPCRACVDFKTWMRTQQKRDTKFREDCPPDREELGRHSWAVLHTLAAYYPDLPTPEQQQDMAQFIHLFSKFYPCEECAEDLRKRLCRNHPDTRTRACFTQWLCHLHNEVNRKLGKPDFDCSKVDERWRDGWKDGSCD
APOBEC3A inh: APOBEC3A ssDNA deaminase inhibitors, primary screen, selectivity assay for APOBEC3G inhibitor project, biochemical, FAM/TAMRA oligo cleavage fluorescence. DNA dC->dU-editing enzyme APOBEC-3A (Homo sapiens), P31941. recombinant A3A, FAM/TAMRA ssDNA deamination fluorescence. inhibition, % at 20 µM. actives 0.41% (n = 330,000). AID 493011, 2011;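 active = at least 40% inhibition at 20 µM here, with at most 30% in a related deaminase screen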
PfM18AAP inh: PfM18AAP inhibitors, malaria aminopeptidase, primary screen, biochemical, QFRET, recombinant enzyme; AID 1822, 2009; inhibition, % at 7.35 µM; actives 1.2% (n = 290,000); H-Glu-NHMec fluorogenic cleavage; M18 aspartyl aminopeptidase (Plasmodium falciparum 3D7);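 active = inhibition above the campaign mean inhibition over all tested compounds plus 3 SD, cut at about 28% in these data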
APOBEC3G inh: APOBEC3G DNA deaminase inhibitors, primary screen, biochemical, fluorescence, single-stranded DNA substrate, uHTS; actives 0.28% (n = 330,000); DNA dC->dU-editing enzyme APOBEC-3G (Homo sapiens), Q9HC16; recombinant A3G, ssDNA deamination FAM/TAMRA fluorescence; inhibition, % at 20 µM;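 active = inhibition of at least 40% at 20 µM, with no more than 30% in the related APOBEC3A deaminase screen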
Target sequence (Q9HC16 whole entry, looked up): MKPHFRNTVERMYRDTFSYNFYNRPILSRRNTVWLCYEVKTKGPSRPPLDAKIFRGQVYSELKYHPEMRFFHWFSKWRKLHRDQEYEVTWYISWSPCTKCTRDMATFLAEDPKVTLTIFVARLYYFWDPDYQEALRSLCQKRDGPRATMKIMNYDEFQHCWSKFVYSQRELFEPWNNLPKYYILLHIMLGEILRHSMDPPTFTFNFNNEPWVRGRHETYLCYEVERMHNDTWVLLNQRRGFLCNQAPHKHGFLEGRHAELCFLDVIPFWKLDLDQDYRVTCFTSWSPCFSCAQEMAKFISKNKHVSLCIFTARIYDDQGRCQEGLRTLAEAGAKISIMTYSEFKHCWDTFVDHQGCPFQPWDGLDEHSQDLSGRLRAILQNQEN
A number is an active result; . = inactive; ? = inconclusive; / = no result given. Hits are enriched below; roughly 5.2% of the tested compounds scored in any of these assays.

SMILES	NRP1-CendR mod	CR mimetic SO	ALR H2O2 inh	APOBEC3A inh	PfM18AAP inh	APOBEC3G inh
O=C(/C=C/c1ccc(O)c(O)c1)OCCc1ccccc1	.	.	98	.	/	.
O=C(CSCC(=O)N1CCCCC1)OCC(=O)c1c[nH]c2ccccc12	.	.	98.3	.	.	.
CCN(CC)c1ccc(C=Nc2ccc(C)cc2)c(O)c1	.	.	.	.	.	.
COc1cccc(NC(=O)CSc2nc(=O)n(Cc3ccncc3)c3c2CCCC3)c1	.	.	.	.	/	.
Cc1ccc(C2C(C(=O)O)c3ccccc3C(=O)N2C)c(C)c1 (stereo not drawn)	.	.	.	.	.	.
O=C(NC1CCCC1)C(c1ccncc1)N(C(=O)c1csnn1)c1cccc(F)c1 (stereo not drawn)	.	.	.	.	.	.
C#CCCCCCCCCC(=O)NCCCC	.	.	.	.	.	.
Cc1c(N=C2C=C(Br)C(=O)C(Br)=C2)c(=O)n(-c2ccccc2)n1C	.	/	/	.	.	.
COc1ccc(-c2csc(=NCCO)n2-c2ccccc2)cc1	.	.	99	/	.	/
O=C(COC(=O)CSCC(=O)N1CCCCC1)Nc1ccc(Cl)cc1	.	.	88.9	.	.	.
COc1cc(F)ccc1-c1cc(C(=O)NCc2ccc(F)cc2)[nH]n1	.	/	/	/	/	/
Cc1nc(SCC(=O)NC2CCS(=O)(=O)C2)c(C#N)c(C)c1C (stereo not drawn)	.	.	.	.	/	.
CC(C)CNC(=O)C1C(=O)Nc2ccccc2C(=O)N1C1CCCCC1 (stereo not drawn)	.	/	/	/	/	/
C/C(=N\NC(=O)CCc1ccc(S(=O)(=O)N2CCOCC2)cc1)c1ccccc1Cl	.	.	98.5	.	.	.
O=[N+]([O-])c1ccc(O)c(/C=N/Nc2nn[nH]n2)c1	.	.	84	.	.	.
O=C(Nc1cccnc1)c1ccc(C(=O)Nc2cccnc2)cc1	.	.	/	.	.	.
COc1ccccc1/C=C1\SC(=S)N(CCC(=O)Nc2ccc(C(=O)O)c(O)c2)C1=O	.	.	.	.	.	.
CCCN1CCC(NC(=O)Nc2ccc(OC)c(OC)c2)CC1	49	.	/	.	.	.
CN(C)c1ccc(C(=O)c2ccccc2C(=O)O)c(O)c1	.	.	.	.	.	.
N/C(=N\OC(=O)c1ccc(Cl)cc1[N+](=O)[O-])c1cccnc1	.	.	.	.	.	.
CCOC(=O)Cn1c(=O)oc2cc(S(=O)(=O)N3CCN(C(=O)OCC)CC3)ccc21	.	.	.	.	.	.
COc1cc(/C=N/n2c(C)n[nH]c2=S)ccc1OCc1ccc(F)cc1	.	.	/	.	.	.
COc1cc(/C=C2/NC(=O)N(Cc3ccccc3F)C2=O)cc(OC)c1O	.	.	98.9	.	.	.
CNC(=O)c1ccsc1NC(=O)CCS(=O)(=O)c1ccc(Cl)cc1	.	.	.	.	/	.
COc1ccccc1/C=C/C=N/Nc1cccc(C(=O)O)c1	.	.	98.5	.	.	.
SMILES	NRP1-CendR mod	CR mimetic SO	ALR H2O2 inh	APOBEC3A inh	PfM18AAP inh	APOBEC3G inh
CCN1C[C@@H]2[C@@H]3C(=O)N(Cc4ccccc4)C(=O)[C@@H]3[C@](Cc3ccccc3)(C1=O)N2C(=O)c1ccc(C(F)(F)F)cc1	.	/	/	/	/	/
O=C(CN1C(=O)/C(=C\c2ccco2)SC1=S)Nc1ccc(O)cc1C(=O)O	.	.	.	.	39	.
CCC(C)N(C(=O)CSc1nc(C)c(C)c(C)c1C#N)C1CCS(=O)(=O)C1 (stereo not drawn)	.	.	.	.	/	.
NC(=O)CC[C@H](NC(=O)c1ccc(F)cc1)C(=O)N1CCN(Cc2ccc3c(c2)OCO3)CC1	21	.	.	.	/	.
NC(=O)c1ccsc1NC(=O)CSc1nnc2ccccn12	.	.	.	.	.	.
O=C(NNC(=O)c1ccc2c(c1)OCO2)NC1CCCCC1	.	.	.	.	30.5	.
Cn1cc(SCC(=O)N2CCOCC2)c2ccccc21	.	.	/	.	.	.
Cc1ccc(C)n1-c1ccc(-c2ccn[nH]2)cc1	.	.	/	.	.	.
COc1cc(/C=N/NC(=O)CNC(=O)c2ccco2)ccc1O	.	.	99	.	.	.
CC1C(=O)Nc2ccc(S(=O)(=O)NCCc3ccc(Cl)cc3)cc2NC1=O (stereo not drawn)	24.1	.	.	.	.	.
Cc1ccc(SCC(=O)Nc2ccc(F)cc2[N+](=O)[O-])cc1C	.	.	96	.	.	.
COc1ccccc1NS(=O)(=O)c1ccc(N/N=C/C=C/c2ccccc2[N+](=O)[O-])c([N+](=O)[O-])c1	29	.	.	.	.	.
Cc1cc(=O)oc2c(C)c(OC(C)C(=O)N3CC[C@@]4(O)CCCC[C@H]4C3)ccc12 (stereo partly drawn)	.	.	/	.	.	.
COc1ccccc1NC(=S)N/N=C/c1ccc(O)cc1	.	.	/	.	.	.
OC(CN1CCCCCC1)CN(c1ccccc1)c1ccccc1 (stereo not drawn)	.	.	99	.	.	.
O=C(Nc1ccccc1N1CCOCC1)c1ccc([N+](=O)[O-])cc1	.	.	.	.	.	.
C=C(C(=O)c1ccccc1)C(c1ccccc1)C(C)C(=O)c1ccccc1 (stereo not drawn)	.	.	.	.	.	.
O=C(NP(=O)(N1CCCC1)N1CCCC1)C1=C(N2CCOCC2)/C(=C/c2cccc([N+](=O)[O-])c2)CC1	.	.	.	.	.	.
CCCn1cnc2cc(NCc3ccc(Br)cc3)ccc21	.	.	.	.	.	.
NC1=NC(=O)CC(C(=O)NCCc2ccccc2)S1 (stereo not drawn)	.	.	.	.	.	.
COC(=O)c1ccc(OC(=O)c2ccccn2)cc1	.	.	96	.	.	.
COc1ccccc1NC(=S)NNC(=O)c1c(Cl)c(C)nn1C	.	.	86	.	.	.
CCCOc1cccc(C2C(C(=O)c3ccc(C)o3)=C(O)C(=O)N2c2nc(C)c(C(C)=O)s2)c1 (stereo not drawn)	.	.	97.1	.	.	.
C(/CCc1ccccc1)=N\Nc1nc2ccccc2[nH]1	.	.	98	.	.	.
Cc1ccc(CNC(=O)c2ccc(NC3=NC4CS(=O)(=O)CC4S3)cc2)cc1 (stereo not drawn)	.	.	.	.	.	.
O=C(Cn1cnc2ccccc2c1=O)NCCC(=O)N1CCN(c2ccccc2)CC1	.	.	96	.	.	.
CCOc1ccc(/C=N/Nc2nc(C)cs2)c(O)c1	.	.	.	.	28	.
COc1cccc(CN(C)C(=O)CSCC(=O)Nc2cccc(C)c2)c1OC	.	.	92	.	/	.

Screening results deposited in PubChem by several laboratories.
